ADAM10 inh: inhibits human ADAM10; inhibition, % at 7 µM; hit rate 0.62% among 370,000; recombinant ADAM10, EDANS/DABCYL FRET peptide cleavage, 3 h; AID 720582; O14672;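 active = inhibition above a per-campaign cutoff equal to the mean of compounds falling between control-based bounds plus 3 SD, cut at about 20% in these data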;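 note: 0% = DMSO wells while the 100% control is not disclosed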
FAS-TE inh: blocks the thioesterase domain of human fatty acid synthase. P49327. recombinant FAS-TE, OMFH fluorogenic substrate, fluorescence endpoint. inhibition, % at 15 µM. hit rate 0.67% among 360,000. AID 602261;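 active = compounds whose normalised, plate-corrected inhibition of enzyme fluorescence in the single-dose primary screen is 50% or more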;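 note: 0% = DMSO with enzyme and 100% = substrate without enzyme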
NR3A LBD binder: modulators (binders) of human NR3A ligand-binding domain; hit rate 2.5% among 340,000; NR3A LBD differential scanning fluorimetry, Tm shift; 0% = protein alone, 100% = glycine-bound protein; AID 1259313; Tm shift relative to glycine control, % at 25 µM;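 active = melting temperature shift of at least 10% of the positive control shift, at one fixed dose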
HGIII-sPLA2 inh: Blocks human group III sPLA2 activity; Q9NZ20; QFRET BODIPY PC-A2 liposome hydrolysis, fluorescence; hit rate 0.56% among 370,000; inhibition, % at 12.2 µM; AID 743126;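 active = inhibition above mean plus 3 SD of compounds lying within the high and low control bounds, cut at about 19% in these data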;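 note: 0% = median of test compound wells and 100% = no enzyme DMSO wells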
ADAM17 inh: inhibits human ADAM17. recombinant ADAM17, EDANS/DABCYL FRET peptide cleavage. inhibition, % at 6.95 µM. hit rate 0.83% among 370,000. AID 720648;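 active = inhibition above the mean of compounds lying between control limits plus 3 SD, set per campaign, cut at about 8.5% in these data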;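 note: 0% = DMSO-only wells as the low control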
Target sequence (P78536 215-824 limits assumed): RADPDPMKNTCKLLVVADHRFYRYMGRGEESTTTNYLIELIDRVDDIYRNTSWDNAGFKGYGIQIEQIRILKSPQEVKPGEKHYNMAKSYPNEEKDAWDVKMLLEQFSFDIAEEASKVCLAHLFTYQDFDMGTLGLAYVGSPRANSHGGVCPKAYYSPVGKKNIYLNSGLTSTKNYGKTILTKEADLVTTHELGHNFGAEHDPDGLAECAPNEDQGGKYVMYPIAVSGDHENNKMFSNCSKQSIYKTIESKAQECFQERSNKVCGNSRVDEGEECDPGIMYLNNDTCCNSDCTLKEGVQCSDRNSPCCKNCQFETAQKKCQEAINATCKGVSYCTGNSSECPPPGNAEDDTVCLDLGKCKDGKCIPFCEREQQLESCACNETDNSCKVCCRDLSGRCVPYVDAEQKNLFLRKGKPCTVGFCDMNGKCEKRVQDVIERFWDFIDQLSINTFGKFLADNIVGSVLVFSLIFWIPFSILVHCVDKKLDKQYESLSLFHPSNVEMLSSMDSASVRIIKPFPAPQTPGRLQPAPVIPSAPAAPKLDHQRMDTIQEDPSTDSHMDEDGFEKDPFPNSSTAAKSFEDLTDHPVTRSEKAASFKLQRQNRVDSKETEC
Numbers without * were called inactive; ! = not active in a repeat. A selection: hits, their analogues and other compounds. The true share with any hit is near 4.3%.

`Cc1ccc(-n2c(C)cc(C3=NNC(=NC4CC4)SC3)c2C)cc1C` gave ADAM10 inh 5, FAS-TE inh -10, NR3A LBD binder -4, HGIII-sPLA2 inh -4 and ADAM17 inh 9.5*.
For O=C(COC(=O)Cc1ccc(Cl)cc1)Nc1ccc(OC(F)F)cc1 the results were ADAM10 inh 3, FAS-TE inh 19, NR3A LBD binder -4, HGIII-sPLA2 inh 6 and ADAM17 inh 2.
COCCCN1C(=O)[C@H](CC(=O)NCCCCc2ccccc2)[C@]2(C(=O)OC)CCCCC=C12 was read as ADAM10 inh 3, HGIII-sPLA2 inh -3 and ADAM17 inh 0.
`Oc1ccc(Cl)cc1C1=NNC(c2ccc(Cl)cc2)C1` (configuration not stated) gave ADAM10 inh -9, FAS-TE inh 24, NR3A LBD binder 11*, HGIII-sPLA2 inh -9 and ADAM17 inh -3.
`COC(=O)[C@H]1C[C@@]2(N3CCCCC3)c3ccccc3N[C@H]2N1S(=O)(=O)c1ccc(C)cc1` gave ADAM10 inh -8, HGIII-sPLA2 inh 12 and ADAM17 inh -7.
O=c1oc2ccccc2cc1-c1csc(Nc2nc3c(F)cccc3s2)n1 was read as ADAM10 inh -11, FAS-TE inh -4, NR3A LBD binder 23*, HGIII-sPLA2 inh 2 and ADAM17 inh -2.
Screening COc1ccc(NC(=O)NC2CCN(S(=O)(=O)c3ccc(F)cc3)CC2)cc1OC returned ADAM10 inh 2, HGIII-sPLA2 inh 0 and ADAM17 inh 0.
For COC(=O)[C@H](C(C)C)N(Cc1cn(Cc2ccc(C)cc2)nn1)S(=O)(=O)c1ccc(F)cc1Br the results were ADAM10 inh 2, HGIII-sPLA2 inh -3 and ADAM17 inh 2.
Screening CC(C)NC(=O)N(C)C[C@H]1Oc2ccc(NC(=O)CCC(F)(F)F)cc2C(=O)N([C@H](C)CO)C[C@@H]1C returned ADAM10 inh 0, FAS-TE inh -14, NR3A LBD binder 13*, HGIII-sPLA2 inh 1 and ADAM17 inh 0.
For O=C(CSc1nc2ccccc2[nH]1)Nc1nc(-c2ccc(Br)cc2)cs1 the results were ADAM10 inh 11, FAS-TE inh 17, NR3A LBD binder 35*, HGIII-sPLA2 inh -27 and ADAM17 inh 5.
Screening Cc1ccc(OCC(=O)NNC(=O)c2ccc3c(=O)n4c(nc3c2)CCC4)cc1 returned ADAM10 inh -37, FAS-TE inh -4, NR3A LBD binder -2, HGIII-sPLA2 inh -8 and ADAM17 inh -10.
`O=c1ccc2cc3c([nH]c4ccc(Br)cc43)oc-2c1O` gave ADAM10 inh 17, FAS-TE inh -10, HGIII-sPLA2 inh 43* and ADAM17 inh 4.
`O=C(CSc1n[nH]c(-c2ccccc2)n1)c1ccc(O)c(O)c1` gave ADAM10 inh 6, FAS-TE inh -10, NR3A LBD binder 12*, HGIII-sPLA2 inh -19 and ADAM17 inh -3.
For Cc1nc(NC(=O)CSc2ccc(-c3nc4ccccc4[nH]3)cn2)sc1C the results were ADAM10 inh -36, FAS-TE inh 0, NR3A LBD binder 20*, HGIII-sPLA2 inh -4 and ADAM17 inh -13.
COC(=O)C1=C(C)N=C2SC(C)C(=O)N2C1c1ccc(C(=O)OC)cc1 (configuration not stated) was read as ADAM10 inh 13, FAS-TE inh -4, NR3A LBD binder -7, HGIII-sPLA2 inh -9 and ADAM17 inh 3.
For CCCc1c(C(=O)N/N=C/c2cccnc2)nnn1-c1nonc1N the results were ADAM10 inh 1, FAS-TE inh -3, NR3A LBD binder 32*, HGIII-sPLA2 inh 8 and ADAM17 inh -5.
For Cc1ccc(-c2nnn(CC(=O)N(Cc3ccccc3)C(C(=O)NC(C)(C)C)c3ccncc3)n2)o1 (configuration not stated) the results were FAS-TE inh -3 and NR3A LBD binder 14*.
Screening O=C(N[C@H](C(=O)N1CCC[C@H]1C(=O)NC1CCCC1)C1CCCCC1)c1ccc(Cl)cc1Cl returned ADAM10 inh 0, HGIII-sPLA2 inh -5 and ADAM17 inh -1.
`O=C(N/N=C/c1cc2c(cc1Br)OCO2)c1cc2ccccc2o1` gave ADAM10 inh -34, FAS-TE inh 12, NR3A LBD binder 13*, HGIII-sPLA2 inh -2 and ADAM17 inh -8.
c1ccc(-c2ccccc2C2Cc3nnccc3CN2)cc1 (configuration not stated) was read as ADAM10 inh -7, HGIII-sPLA2 inh -5 and ADAM17 inh -1.
COc1cccc(/C=N/c2oc(-c3ccccc3)cc2C#N)c1O was read as ADAM10 inh -155, FAS-TE inh 11, NR3A LBD binder -5, HGIII-sPLA2 inh 2 and ADAM17 inh -33.
For CC(C)CN1C(=O)[C@@]2(CC(=O)N(C)C2c2ccccc2)c2cc(-n3cc(-c4ccccc4)nn3)ccc21 (some centres not stated) the results were ADAM10 inh 5, HGIII-sPLA2 inh 7 and ADAM17 inh 2.
For Nc1nnc(CC(=O)N/N=C/c2cccc([N+](=O)[O-])c2)s1 the results were ADAM10 inh 4, FAS-TE inh 5, NR3A LBD binder -1, HGIII-sPLA2 inh -1 and ADAM17 inh -4.
For Cc1cccc(C(=O)NC(NC(=S)Nc2ccc(S(N)(=O)=O)cc2)C(Cl)(Cl)Cl)c1 (configuration not stated) the results were ADAM10 inh 7, FAS-TE inh 4, NR3A LBD binder 0, HGIII-sPLA2 inh -7 and ADAM17 inh 6.
Cc1cc(O)cc(=O)n1-c1cccc(Br)c1 was read as ADAM10 inh -3, HGIII-sPLA2 inh -6 and ADAM17 inh 3.
O=C(NC(NC(=S)Nc1ccccc1C(=O)O)C(Cl)(Cl)Cl)c1ccco1 (configuration not stated) was read as ADAM10 inh -52, FAS-TE inh 0, NR3A LBD binder 1, HGIII-sPLA2 inh -1 and ADAM17 inh -20.
Screening CN/C=C1\C(=O)C(C)(C)Oc2ccc3ccc(=O)oc3c21 returned ADAM10 inh -13, FAS-TE inh -1, NR3A LBD binder 0, HGIII-sPLA2 inh 8 and ADAM17 inh -7.
Cc1ccc(C)c(S(=O)(=O)Nc2ccc(C(=O)N3CCCCC3)cc2)c1 was read as ADAM10 inh -7, FAS-TE inh -1, NR3A LBD binder 14*, HGIII-sPLA2 inh -15 and ADAM17 inh -3.
`O=[N+]([O-])c1ccccc1N/N=C/c1ccccc1` gave ADAM10 inh -12, FAS-TE inh -2, NR3A LBD binder -2, HGIII-sPLA2 inh 8 and ADAM17 inh -5.
`COc1ccc(/C=N/Nc2nc(Nc3ccccc3)nc(N3CCCC3)n2)cc1` gave ADAM10 inh 8, FAS-TE inh -2, NR3A LBD binder 4, HGIII-sPLA2 inh -7 and ADAM17 inh 4.
For O=C(NCC1CCCCC1)c1ccc([N+](=O)[O-])cc1 the results were ADAM10 inh -2, FAS-TE inh 16, NR3A LBD binder -3, HGIII-sPLA2 inh 1 and ADAM17 inh -1.

High-throughput results from PubChem.
